High-throughput results (PubChem BioAssay)
Hits are enriched below; roughly 11% of the tested compounds scored in any of these assays.
12-hLO inh: inhibitors of human 12-lipoxygenase (ALOX12). P18054. purified 12-hLO, xylenol orange hydroperoxide absorbance. Potency, µM (highest dose often 57.1 µM), for inactives: at the highest dose activity change, negative = inhibition, usual class: inhibitors. 150,000 tested, 0.12% active. AID 1452; further: potency means the concentration at half of the fitted maximal effect; nearly all actives have a fitted effect of over 55% in size
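Xylenol orange chromogenic assay: hydroperoxide from 12hLO oxidises Fe(II), giving red-shifted Fe(III)-XO absorbance. Conditions: 150 nM enzyme, 40 uM arachidonic acid, 25 mM Hepes pH 7.0, 0.01% Triton X-100, 30 min, room temperature.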
ALDH1A1 inh: ALDH1A1 (human) enzyme inhibition; P00352; AID 1030; Potency, µM (doses to about 75.3 µM), for the others: top-dose activity, negative = inhibition, actives largely listed as inhibitors; Purified ALDH1A1, NADH fluorescence, propionaldehyde substrate; 220,000 tested, 7.3% active; active means well fitted inhibition curve with a large enough effect, not every such curve was filed as active; inconclusive means small, poorly fitted or top-dose-only effect, or another doubt; inactive means no such curve, though single readings can be large or run the other way;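 further: potency means the concentration at half of the fitted maximal effect; plate controls were no enzyme wells and a reference inhibitor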
Target sequence (P00352 whole entry, looked up): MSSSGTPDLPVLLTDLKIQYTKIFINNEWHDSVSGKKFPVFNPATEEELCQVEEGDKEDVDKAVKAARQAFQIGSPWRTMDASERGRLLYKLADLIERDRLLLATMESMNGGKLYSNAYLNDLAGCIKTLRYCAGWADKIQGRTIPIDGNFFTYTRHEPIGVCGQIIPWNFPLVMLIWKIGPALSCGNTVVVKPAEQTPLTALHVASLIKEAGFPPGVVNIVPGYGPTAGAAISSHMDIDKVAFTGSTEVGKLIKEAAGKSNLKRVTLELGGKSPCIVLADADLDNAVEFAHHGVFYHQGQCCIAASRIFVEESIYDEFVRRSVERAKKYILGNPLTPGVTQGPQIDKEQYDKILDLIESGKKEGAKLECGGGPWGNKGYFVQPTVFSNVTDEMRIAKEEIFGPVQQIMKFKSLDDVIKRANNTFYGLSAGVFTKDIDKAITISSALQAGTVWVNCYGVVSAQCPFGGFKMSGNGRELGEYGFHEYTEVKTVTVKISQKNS
PNC inhibitor: inhibitors of perinucleolar compartment assembly; AID 2417; activity change (PNC), negative = inhibition, % at 10 µM; 140,000 tested, 3.1% active; PC3M PTB-GFP, PNC prevalence imaging, 16 h; active compounds read low;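 active means readout at or below -70, meaning at least 70% loss of cells showing the perinucleolar compartment, a nuclear body marking cancer cells; inconclusive means readout between -30 and a set limit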;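 further: plate controls were DMSO wells for no effect and camptothecin positive control wells for full effect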
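PC3M cells stably expressing PTB-GFP, 750–1000 cells/well, treated 16 h at 37 °C with compound (23 nl of library stock), in duplicate. After paraformaldehyde fixation and Hoechst stain, imaged at 20x; PNC prevalence scored by image analysis.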
IMPase Li cell: membrane-permeable IMPase blocker, potentiated with lithium; 210,000 tested, 0.35% active; CHO-M1 cells, IP1 TR-FRET (IP-One), carbachol + lithium; Potency, µM (top dose mostly 59.4 µM), inactives show at the top dose activity, negative = IMPase inhibition, hits mostly inhibitors; AID 1457;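 further: IP1 builds up when IMPase is blocked and the TR-FRET signal falls; potency means the concentration at half of the fitted maximal effect; plate controls were basal vehicle for no effect and high inhibitor control for full effect; nearly all actives have a fitted effect of over 50% in size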
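Test compounds were applied to CHO-M1 cells previously cultured for 16–30 h at 2000 per well. A small lithium amount accompanied them; after 30 min at 37C, IP1 was quantified by TR-FRET.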
IMPase inh: IMPase inhibition in cells | CHO-M1 cells, IP1 accumulation, HTRF TR-FRET ratio | inhibition (IP1 accumulation), % at 46.1 µM | 120,000 tested, under 10 active | P97697; active means well fitted curve in the direction sought with a large enough effect in the signal ratio, not every such curve was filed as active; inconclusive means small, poorly fitted or top-dose-only effect, or a change in a side signal; inactive means no such curve, though single readings can be large or run the other way; the % refers to the signal ratio;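 further: cells stimulated with carbachol in lithium chloride buffer; plate controls were DMSO basal wells for no effect and reference inhibitor wells for full effect; higher means more IMPase inhibition seen as more IP1 and lower FRET ratio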
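In this qHTS, compounds (final up to 46 uM) act on CHO-M1 cells that are then activated through the M1 receptor with carbachol, in pH 7.4 buffer containing 50 mM LiCl, for 30 min. IP1 accumulation is quantified by the IP-One immunoassay.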
HPGD block: blocks human HPGD enzyme activity; P15428; purified HPGD, NADH fluorescence kinetic, PGE2 substrate; Potency, µM, inactives show at the highest dose activity change, negative = inhibition, actives largely listed as inhibitors; 150,000 tested, 4.3% active; active means well fitted inhibition curve with a large enough effect, not every such curve was filed as active; inconclusive means small, poorly fitted or top-dose-only effect, or another doubt; inactive means no such curve, though single readings can be large or run the other way; further: potency means the concentration at half of the fitted maximal effect
Target sequence (P15428 whole entry, looked up): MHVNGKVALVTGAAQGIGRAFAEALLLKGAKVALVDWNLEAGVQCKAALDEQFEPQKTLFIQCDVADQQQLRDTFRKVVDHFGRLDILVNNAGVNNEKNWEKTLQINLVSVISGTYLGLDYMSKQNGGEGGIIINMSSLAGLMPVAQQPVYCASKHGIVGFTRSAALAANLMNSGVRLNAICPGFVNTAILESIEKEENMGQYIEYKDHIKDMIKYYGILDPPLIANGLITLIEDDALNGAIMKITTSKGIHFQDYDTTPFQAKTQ
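NADH formation kinetics: reaction with 30 uM PGE2 and 1 mM NAD+ (final), 20 nM enzyme, Tris-HCl pH 8 with Tween 20, after 15 min compound preincubation at room temperature. Fluorescence change, last versus first of five reads.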
Starred values were filed as active, the others as inactive; ? = inconclusive; . = not tested or not shown; ! = a repeat was not active; [ ] = another dose, or the depositor's remark. Unless noted, the call rests on the fitted dose curve; in most records, active means well fitted curve in the direction sought with a large enough effect; inconclusive means small, poorly fitted or top-dose-only effect, or another doubt; inactive means no such curve, though single readings can be large; an effect the other way counts as inactive or inconclusive. Unless noted, on the % scale 0 is the no-effect control and ±100 the full control effect.

SMILES | 12-hLO inh | ALDH1A1 inh | PNC inhibitor | IMPase Li cell | IMPase inh | HPGD block
COc1ccc(CNc2cc(-c3cccc(NS(C)(=O)=O)c3)ncn2)c(OC)c1 | . | 19% | . | 17% | . | .
COc1ccc(-n2nc(C(=O)Nc3nc4ccc(OC)cc4s3)c3ccccc3c2=O)c(OC)c1 | 1% | 20µM* | 39 | -2% | . | -6%
Cc1ccc(C(=O)c2c(C)oc3c2C(=O)C(=O)c2ccccc2-3)cc1 | ? | 20µM* | ? | 16%[38.3 µM] | 14 | 20µM*
CC(=O)c1ccc(NC(=O)c2ccc(COc3ccccc3[N+](=O)[O-])o2)cc1 | 1% | -5% | 37 | 1% | . | -22%
CO[C@@H]1COC(=O)[C@H](C)NC(=O)C/C=C\[C@@H](C)[C@H](OC)COC(=O)[C@H](C)NC(=O)C/C=C\[C@H]1C | . | 0%[13.5 µM] | . | . | . | .
CC1CCN(C(=O)C2CCN(C(=O)c3cc4sccc4n3Cc3ccc(F)cc3)CC2)CC1 | -8% | 14µM* | 7 | 16%[38.3 µM] | 6 | -3%
Cc1ccc(-c2nc(NC(=O)CSc3nc(C)nc4sc5c(c34)CCCC5)ns2)cc1 | . | . | . | . | -1 | .
C=C(C)CN=C1NN=C(c2cc(C)n(-c3ccc(C)cc3)c2C)CS1 | -6% | 13µM* | 7 | 8% | . | -26%
N#Cc1c(C(F)(F)F)cc(-c2ccc(Cl)c(Cl)c2)nc1SCCN1CCOCC1 | -12% | 2% | 14 | 13%[38.3 µM] | ? | 25µM*
O=C(N/N=C/c1ccco1)c1cc(-c2cccc3ccccc23)n[nH]1 | -3% | -4% | 47 | 9%[38.3 µM] | -2 | 25µM*
CCn1c(CCCc2nc3c([nH]2)c(=O)n(C)c(=O)n3C)nc2c1c(=O)n(C)c(=O)n2C | 2%[11.4 µM] | 3%[13.5 µM] | . | -20% | . | -5%
Cc1ccc(-c2nn3c(C)nnc3c3ccccc23)cc1S(=O)(=O)NCCN1CCOCC1 | -7% | 24% | 68 | -10%[38.3 µM] | -1 | -30%
CCc1cc(SC#N)cc(C)c1N | . | ? | . | 4% | . | .
CCOc1ccc(NC(=O)Nc2ccccc2SC)cc1 | . | 6% | . | 2% | . | .
COCCn1c(=O)c(-c2ccc(OC)cc2)nc2cnc(N3CCN(C)CC3)nc21 | . | ? | . | 25% | . | .
CN(C)c1nc(SCCOC(=O)COc2ccc(Cl)cc2Cl)nc(N(C)C)n1 | -9% | 5% | 29 | 0%[38.3 µM] | 3 | 16µM*
CC[n+]1c(/C=C(\C)SC)sc2ccccc21 | -6% | 6µM* | 31 | 25%[38.3 µM] | -1 | 28µM*
Cc1ccc(C(C)C)c(OCC(=O)Nc2ccc(S(=O)(=O)Nc3onc(C)c3C)cc2)c1 | . | . | . | . | 10 | .
COCCn1c(=O)c(C)nc2cnc(Oc3ccc(OC)cc3)nc21 | . | -12% | . | -9% | . | .
Cc1ccc(C(=O)N/C(=C\c2ccc3c(c2)OCO3)C(=O)Nc2ccc(C(=O)O)cc2)cc1 | . | -54% | . | -4% | . | .
COc1cccc(-c2nn3c(-c4ccccn4)nnc3s2)c1 | 0% | 0% | 26 | 23%[38.3 µM] | 1 | 32µM*
CC(C)C(=O)Nc1cccc(C(=O)Nc2nnc(CC(C)(C)C)s2)c1 | . | . | . | . | -4 | .
Cc1ccccc1NC(=S)NC1CCN(Cc2ccccc2)CC1 | -4% | ? | ? | -5% | -6 | -7%
C=CCn1c(SCc2ccc(Cl)cc2)nc2c1c(=O)[nH]c(=O)n2C | -4% | 10% | ? | 4%[38.3 µM] | 0 | -14%
CCOC(=O)CSc1nsc(SCC(=O)OCC)c1C#N | -8% | 7% | -100* | 1% | 12 | -24%
SMILES | 12-hLO inh | ALDH1A1 inh | PNC inhibitor | IMPase Li cell | IMPase inh | HPGD block
C=CCS(=O)(=O)c1nc2ccccc2s1 | -3% | 0.79µM* | 32 | 7%[38.3 µM] | 1 | -12%
COc1ccc(C(=O)NC2(C(F)(F)F)NC(=O)N(CCCc3ccccc3)C2=O)cc1OC (stereo unspecified) | 1% | 3% | 23 | 5% | . | -8%
CC(=O)Nc1ccc(S(=O)(=O)N(C2=NCC(C)S2)c2ccccc2)cc1 (stereo unspecified) | -2% | 13µM* | 280 | 3% | -4 | -16%
COc1ccc(OCCC(=O)OCC(=O)NC2CCCCCCC2)cc1 | . | 16µM* | . | 0% | . | .
COC(=O)C1=C(C)Nc2nnnn2C1c1cccs1 (stereo unspecified) | 8% | 2.8µM* | ? | 31%[38.3 µM] | 1 | 16µM*
Cc1cc(N2CCC(C)CC2)nc(SCC(=O)c2ccccc2)n1 | -4% | 14µM* | -119* | 13% | 13 | -10%
Cc1cc(C(=O)CCl)c(C)n1CCc1ccc(F)cc1 | . | 0.4µM* | . | 12% | . | .
Cc1cc(NC(=O)CSc2n[nH]c(N)n2)no1 | . | 7% | . | -4% | . | .
Cc1cc(C)n(CC(O)CN2C(=O)NC(C)(C)C2=O)n1 (stereo unspecified) | -1% | -7% | -107* | 20%[38.3 µM] | 4 | -15%
COc1cc(C(C(=O)NC2CCCCC2)N(Cc2ccco2)C(=O)c2cnccn2)cc(OC)c1OC (stereo unspecified) | . | -2% | . | -6% | . | .
Cc1ccc(-c2c(C(=O)NC(C)C)oc(=O)c3ccccc23)cc1 | . | 1.4µM* | . | 1% | . | .
CN(C)c1ccc(CNCCC2CCOC(C)(C)C2)cc1 (stereo unspecified) | 0% | ? | 25 | 7%[38.3 µM] | 2 | -16%
CC1=C(C(=O)OCc2ccccc2)C(c2ccc(-c3ccccc3)cc2)NC(=O)N1CCCCCC(=O)O (stereo unspecified) | 1% | -8% | 47 | 12% | . | -10%
COc1ccc(S(=O)(=O)Nc2cccc(N(C)S(C)(=O)=O)c2)cc1Br | 1% | ? | 23 | . | ? | .
COc1cc(S(=O)(=O)N2CCN(c3ccccc3F)CC2)c(OC)cc1Cl | 2% | 25µM* | -14 | 12% | 6 | -2%
Cn1ncc(Cl)c1C(=O)NC(=S)Nc1sc2c(c1C#N)CCCCC2 | -2% | ? | 85 | -15%[38.3 µM] | -4 | 25µM*
Cc1ccccc1C(=O)O/N=C(\N)c1cccc([N+](=O)[O-])c1 | 9% | ? | -4 | 19%[38.3 µM] | 4 | 2.8µM*
Cc1cccc(C(=O)Nc2ccc3oc(-c4ccncc4)nc3c2)c1 | . | . | . | . | -5 | .
CCCCOC(=O)Nc1ccc(C(C)C)cc1 | -1% | 2% | 0 | 13% | 6[0.0738 µM] | 13µM*
CCOC(=O)Nc1ccc(C(=O)NCC2CCCO2)cc1 (stereo unspecified) | -5% | 0% | -1 | 0%[38.3 µM] | -1 | 16µM*
